Out of some 1,300 compounds screened, about 980 (75%) were called active. Roughly 4% stayed inconclusive and do not appear here. This is one part of the list.

The source of these data is PubChem BioAssay AID1347420 (Sanford-Burnham Center for Chemical Genomics, 2020).

Chain of Sulfhydryl oxidase 1 (Homo sapiens) (O00391 whole entry, looked up): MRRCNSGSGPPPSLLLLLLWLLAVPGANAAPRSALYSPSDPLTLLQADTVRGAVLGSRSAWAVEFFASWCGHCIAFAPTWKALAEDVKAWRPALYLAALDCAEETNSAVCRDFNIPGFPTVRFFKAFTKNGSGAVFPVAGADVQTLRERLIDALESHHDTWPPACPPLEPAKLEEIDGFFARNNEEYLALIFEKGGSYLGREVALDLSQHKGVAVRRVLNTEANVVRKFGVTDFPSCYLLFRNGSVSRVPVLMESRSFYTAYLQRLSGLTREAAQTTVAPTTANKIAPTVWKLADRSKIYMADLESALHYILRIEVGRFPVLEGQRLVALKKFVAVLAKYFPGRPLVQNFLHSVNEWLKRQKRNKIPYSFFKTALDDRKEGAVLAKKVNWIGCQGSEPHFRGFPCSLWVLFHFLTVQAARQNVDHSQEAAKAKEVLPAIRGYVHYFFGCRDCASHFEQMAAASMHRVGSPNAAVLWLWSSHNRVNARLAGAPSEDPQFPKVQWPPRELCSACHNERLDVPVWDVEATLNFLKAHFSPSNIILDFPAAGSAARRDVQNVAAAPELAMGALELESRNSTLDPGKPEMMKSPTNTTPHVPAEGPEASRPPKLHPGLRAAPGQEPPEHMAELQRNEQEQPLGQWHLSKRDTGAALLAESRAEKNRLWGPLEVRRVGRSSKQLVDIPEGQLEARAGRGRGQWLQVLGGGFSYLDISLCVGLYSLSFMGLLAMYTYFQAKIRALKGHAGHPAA

This assay concerns the target Sulfhydryl oxidase 1 (Homo sapiens) (UniProt O00391). In words: QSOX1 enzyme inhibitors, primary screen, biochemical, HyperBlu H2O2 luminescence, HTS (AID 1347420). Further: values above 100% were filed as inconclusive. To be noted: recombinant QSOX1, HyperBlu H2O2 luminescence; at 12.5 µM; hits give high values; active = any value above zero.
On to `CN(C)CCCN1c2ccccc2CCc2ccc(Cl)cc21`, for which the inhibition (as a rule, the relative decrease from the control value, in per cent) was -0.4% (inactive).

With `CC(C)NC[C@H](O)COc1ccc(CC(N)=O)cc1`, the inhibition is -4.6% (inactive).

With `Nc1ncnc2c1nc(Sc1ccc(Cl)cc1)n2C1OC2COP(=O)(O)O[C@@H]2[C@@H]1O` (stereo partly specified), the inhibition is 7.4% (active).

Regarding `N[C@@H](CCC(=O)N[C@H](CSN=O)C(=O)NCC(=O)O)C(=O)O`, the inhibition was 15.7% (active).

As to `COc1cccc(C(=O)NCCN2CCN(c3ccc(Cl)cc3)CC2)c1`, the inhibition was 45.7% (active).

As to `OC[C@H]1NC[C@@H](O)[C@@H]1O`, the inhibition is 10.5% (active).

Turning to `c1ccc2c(c1)CCC[C@H]2Nc1nc2ccccc2[nH]1`, the inhibition is 61.9% (active).

As for `CN(C)[C@@H]1C(=O)C(C(N)=O)=C(O)[C@@]2(O)C(=O)C3=C(O)c4c(O)ccc(Cl)c4[C@@H](O)[C@H]3C[C@@H]12`, the inhibition was 49.5% (active).

As for `CCOC(=O)c1cnc2c(cnn2CC)c1NN=C(C)C`, the inhibition is 19.1% (active).

Turning to `O=[N+]([O-])c1ccc2c(c1)S(=O)(=O)C=C2`, the inhibition was 39.1% (active).

For the molecule `OC(CCN1CCCCC1)(c1ccccc1)C1CCCCC1` (stereo unspecified), the inhibition was -1.3% (inactive).

For the molecule `Nc1ncnc2c1ncn2[C@@H]1O[C@H](COP(=O)(O)CP(=O)(O)OP(=O)(O)O)[C@H](O)C1O` (stereo partly specified), the inhibition was 13.7% (active).

Take `CCN(CC)CCOC(=O)c1ccc(N)cc1`: the inhibition was -5.5% (inactive).

Regarding `Nc1ncnc2c1c(I)cn2[C@@H]1C[C@H](N)[C@@H](O)[C@H]1O`, the inhibition was 22.5% (active).

`Cc1cc(C(C)(C)C)c(O)c(C)c1CC1=NCCN1`: the inhibition was 11.2% (active).

Turning to `CCOC(=O)Nc1ccc(NCc2ccc(F)cc2)nc1N`, the inhibition is 40% (active).

Take `NC(=O)c1ncn([C@@H]2O[C@H](CO)[C@@H](O)[C@H]2O)c1O`: the inhibition is 9.1% (active).

Take `CC1=C(CC(=O)O)c2cc(F)ccc2/C1=C\c1ccc(S(C)=O)cc1` (stereo unspecified): the inhibition is 14.1% (active).

Take `NCCCCN`: the inhibition is 14.6% (active).

Regarding `NC(=Nc1ccccc1)NC(=O)c1nc(Cl)c(N)nc1N`, the inhibition was 13.3% (active).

Turning to `O=C1NCN(c2ccccc2)C12CCN(CCCC(c1ccc(F)cc1)c1ccc(F)cc1)CC2`, the inhibition was 9.4% (active).

For the molecule `CN(C)c1cc2c(Nc3ccc4c(cnn4Cc4ccccc4)c3)ncnc2cn1`, the inhibition is 15.4% (active).

For `O=c1cc(-c2ccc(O)cc2)oc2cc(O)cc(O)c12`, the inhibition was 88.8% (active).

On to `CC(=O)CCCCn1c(=O)c2c(ncn2C)n(C)c1=O`, for which the inhibition was 13.8% (active).

For `CN(C)CCC(c1ccc(Br)cc1)c1ccccn1` (stereo unspecified), the inhibition was -10.9% (inactive).

On to `CC(C)COCC(CN(Cc1ccccc1)c1ccccc1)N1CCCC1` (stereo unspecified), for which the inhibition was 40.1% (active).

Regarding `N[C@@H]1CONC1=O`, the inhibition was -0.9% (inactive).

Regarding `N=S(=O)([O-])Cc1noc2c1C=C[C+]=C2`, the inhibition is 9.3% (active).

On to `COC(=O)C1=C(C)NC(C)=C(C(=O)OC)C1c1ccccc1[N+](=O)[O-]`, for which the inhibition is 54.9% (active).

Regarding `CCN(CC)CCOCCOC(=O)C1(c2ccccc2)CCCC1`, the inhibition was -2.7% (inactive).

Turning to `C#CCN(C)Cc1ccccc1`, the inhibition is -4.3% (inactive).

On to `O=c1[nH]ccc2c(O)cccc12`, for which the inhibition was 41.9% (active).

As to `OCC1O[C@H]([S-])[C@@H](O)C(O)[C@@H]1O.[Au+]` (stereo partly specified), the inhibition was 29.5% (active).

As for `CCCNC(C)C(=O)Nc1ccccc1C` (stereo unspecified), the inhibition is 3.1% (active).

On to `Cc1nc(N=NC2=[C+]C3=C(C=C([N+](=O)[O-])[C+]=C3S(=O)(=O)[O-])C(S(=O)(=O)[O-])=[C+]2)c(COP(=O)([O-])O)c(C=O)c1O`, for which the inhibition was 53.8% (active).

Take `O=C1c2c(O)cc(O)cc2OC(c2ccc(O)c(O)c2)C1O` (stereo unspecified): the inhibition was 65.2% (active).

Regarding `c1ccc(C2CN3CCSC3=N2)cc1` (stereo unspecified), the inhibition was -12.3% (inactive).

Take `c1ccc(CN2CCC3(CCCc4ccccc43)CC2)cc1`: the inhibition is -10.4% (inactive).

Take `NC(=O)C(=O)O`: the inhibition was 11% (active).

Regarding `COc1cc(SC)ccc1C(=O)N1CCC(Cc2ccccc2)CC1`, the inhibition is -5.8% (inactive).

As to `OC(CN1CCC(Cc2ccc(F)cc2)CC1)c1ccc(Cl)cc1` (stereo unspecified), the inhibition is 1.3% (active).

With `COCCCC/C(=N\OCCN)c1ccc(C(F)(F)F)cc1`, the inhibition was 9.6% (active).

As for `Nc1nc2c(ncn2[C@@H]2O[C@H](CO)[C@@H](O)[C@@H]2O)c(=O)[nH]1`, the inhibition was 7.5% (active).

`C=C1C[C@@]23CC[C@H]4[C@@](C)(CCC[C@@]4(C)C(=O)OC4OC(CO)C(O)C(O)C4O)[C@@H]2CCC1(OC1OC(CO)C(O)C(O)C1OC1OC(CO)C(O)C(O)C1O)C3` (stereo partly specified): the inhibition was -13.9% (inactive).

As to `CCOC(=O)C(C)Oc1cccc2c(=O)n(CC(=O)Nc3ccc4c(c3)OCCO4)ccc12` (stereo unspecified), the inhibition was 9.3% (active).

With `Nc1ncnc2c1ncn2[C@@H]1O[C@H](COP(=O)(O)OP(=O)(O)OP(=O)(O)OP(=O)(O)OC[C@@H]2O[C@H](n3cnc4c(N)ncnc43)C(O)[C@@H]2O)[C@H](O)C1O` (stereo partly specified), the inhibition was 11.6% (active).

Turning to `O=C(O)/C=C/c1cnc[nH]1`, the inhibition was 10.6% (active).

For the molecule `Nc1nc2ccc(OC(F)(F)F)cc2s1`, the inhibition was 7.2% (active).

Consider `Oc1cc(O)c2c(c1)O[C@H](c1ccc(O)c(O)c1)[C@@H](O)C2`, for which the inhibition is 72.1% (active).

Turning to `CC(C)C[C@H](NC(=O)[C@H](O)[C@H](N)Cc1ccccc1)C(=O)O`, the inhibition is -3.8% (inactive).

On to `NCCNC(=O)c1ncsc1-c1cccc(F)c1`, for which the inhibition is -11.5% (inactive).

With `CCNC(=O)[C@H]1O[C@@H](n2cnc3c(N)nc(NCCc4ccc(CCC(=O)O)cc4)nc32)C(O)[C@H]1O` (stereo partly specified), the inhibition was 45.5% (active).

For the molecule `Ic1ccc(N2CCN(Cc3c[nH]c4ncccc34)CC2)cc1`, the inhibition is 23.8% (active).

For `Nc1ccc(-c2ccc3ccccc3n2)cc1`, the inhibition was 54.7% (active).

As to `CN1CCC[C@H]1c1cccnc1`, the inhibition was 2.5% (active).

For `CCCCOc1cc(CC2CNC(=O)N2)ccc1OC` (stereo unspecified), the inhibition was 2.2% (active).

Take `CC1COc2c(N3CCN(C)CC3)c(F)cc3c(=O)c(C(=O)O)cn1c23` (stereo unspecified): the inhibition is 5.3% (active).

With `OCc1ccc(-c2nn(Cc3ccccc3)c3ccccc23)o1`, the inhibition is 0.6% (active).

`Cc1ccc(Cl)c(Nc2ccccc2C(=O)O)c1Cl`: the inhibition is 7.8% (active).

Regarding `NC(=NCc1ccccc1)NC(=O)c1nc(Cl)c(N)nc1N`, the inhibition is 3.9% (active).

In the case of `O=C(O)/C=C/c1ccc(O)c(O)c1`, the inhibition is 74.3% (active).

As to `CCN1C(=O)C=CC1=O`, the inhibition was 12.3% (active).

For `O=C(CCNNC(=O)c1ccncc1)NCc1ccccc1`, the inhibition was 0.1% (active).

As to `Nc1ccn([C@@H]2O[C@H](CO)[C@@H](O)C2O)c(=O)n1` (stereo partly specified), the inhibition is -7% (inactive).

Take `CCCCCCCCCC(=O)NC(CN1CCOCC1)[C@H](O)c1ccccc1` (stereo partly specified): the inhibition is -17.8% (inactive).

As to `CN1C(C(=O)Nc2ccccn2)=C(O)c2ccccc2S1(=O)=O`, the inhibition was 35.6% (active).

For `CN1C2CCC1CC(OC(=O)C(CO)c1ccccc1)C2` (stereo unspecified), the inhibition was 0.4% (active).

`c1ccc2c(c1)CC(N1CCN(c3cccc4c3OCCO4)CC1)C2`: the inhibition is 10.4% (active).

In the case of `Clc1ccc2c(c1)C(N1CCNCC1)=Nc1ccccc1O2`, the inhibition was 21.3% (active).

Regarding `Clc1ccc(N2CCN(Cc3cc4ccccn4n3)CC2)cc1`, the inhibition was 63.8% (active).

As for `NCCCC(N)(C(=O)O)C(F)F` (stereo unspecified), the inhibition is 4.1% (active).

For `NC(=O)c1ncn([C@@H]2O[C@H](CO)[C@@H](O)[C@H]2O)n1`, the inhibition was 6.1% (active).

As to `CCc1c(C)[nH]c2c1C(=O)C(CN1CCOCC1)CC2` (stereo unspecified), the inhibition was 17.7% (active).

As to `COC(=O)C1=C(C)NC(C)=C(C(=O)OC(C)(C)CN(C)CCC(c2ccccc2)c2ccccc2)C1c1cccc([N+](=O)[O-])c1` (stereo unspecified), the inhibition is 21.8% (active).

Take `CCCCCCN(CCCCCC)C(=O)Cc1c(-c2ccc(F)cc2)[nH]c2ccccc12`: the inhibition was 22.4% (active).

As for `CCCCNc1cc(C(=O)O)cc(S(N)(=O)=O)c1Oc1ccccc1`, the inhibition was -9.6% (inactive).

As for `C#CCCN`, the inhibition was 25.9% (active).

`NNCCc1ccccc1`: the inhibition is 9.9% (active).

Regarding `C=C[C@@]1(C)CC(=O)[C@]2(O)[C@@]3(C)[C@H](O)CCC(C)(C)[C@@H]3[C@H](O)[C@H](OC(C)=O)[C@@]2(C)O1`, the inhibition was -4.2% (inactive).

For `COc1ccc2[nH]cc(CCNC(C)=O)c2c1`, the inhibition was 15.6% (active).

With `Cn1ncc(S(=O)(=O)Cc2ccccc2)c(Br)c1=O`, the inhibition is 11.5% (active).

For `C[C@]12CC[C@@H]3c4ccc(O)cc4C[C@@H](CCCCCCCCCS(=O)CCCC(F)(F)C(F)(F)F)[C@H]3[C@@H]1CC[C@@H]2O` (stereo partly specified), the inhibition is 22.3% (active).

Regarding `NS(=O)(=O)c1cc2c(cc1Cl)NCNS2(=O)=O`, the inhibition is 9.5% (active).

Take `CC(C)OC(=O)C(C)(C)Oc1ccc(C(=O)c2ccc(Cl)cc2)cc1`: the inhibition is 1.9% (active).

As to `COc1ccccc1OCC(O)CN1CCN(CC(=O)Nc2c(C)cccc2C)CC1` (stereo unspecified), the inhibition was 2.7% (active).

`CNc1cc(NS(=O)(=O)c2ccc(N)cc2)nc(NC)n1`: the inhibition was 1.3% (active).

As for `Nc1nc(N)c(N=O)c(OCC2CCCCC2)n1`, the inhibition was 29.8% (active).

For the molecule `CCN(CC)CCNC(=O)c1ccc(NS(C)(=O)=O)cc1`, the inhibition is 9.7% (active).

For `C[C@]12CC[C@@H]3c4ccc(O)cc4CC[C@H]3[C@@H]1CCC2=O`, the inhibition was 22.4% (active).

With `CN1C2CCC1CC(OC(=O)c1c[nH]c3ccccc13)C2` (stereo unspecified), the inhibition was 8.4% (active).

In the case of `O=C(O)C1=CCCNC1`, the inhibition is 5.6% (active).

With `CCCCNc1ccc(C(=O)OCCN(C)C)cc1`, the inhibition was 9.2% (active).

As for `NCCCCC(=O)O`, the inhibition was 19.4% (active).

`C=Cc1c(C)c2cc3[nH]c(cc4nc(cc5nc(cc1[nH]2)C(C)=C5CCC(=O)O)C(CCC(=O)O)=C4C)c(C)c3C=C`: the inhibition was 29.8% (active).

Regarding `Oc1ccc(C2CNCc3sccc32)cc1O` (stereo unspecified), the inhibition was 68.4% (active).

As for `COc1cc(C(O)CO)ccc1O` (stereo unspecified), the inhibition is 13.7% (active).

In the case of `O=C(/C=C/c1ccc(O)cc1)c1ccc(O)cc1O`, the inhibition was 58.4% (active).

`C#CCN(C)CCCOc1ccc(Cl)cc1Cl`: the inhibition is 6.1% (active).

Consider `C=CC[C@H](N)C(=O)O`, for which the inhibition is 5.3% (active).

As for `O=C(O)C1CCCN(CCC=C(c2ccccc2)c2ccccc2)C1` (stereo unspecified), the inhibition was 3.5% (active).

On to `Cn1cnc([N+](=O)[O-])c1Sc1ncnc2nc[nH]c12`, for which the inhibition was 19.5% (active).

Regarding `CCN(CC)CCOC(=O)C1(C2CCCCC2)CCCCC1`, the inhibition is 28.2% (active).

Regarding `COc1ccc(C2CNC(=O)C2)cc1OC1CCCC1` (stereo unspecified), the inhibition was 5.2% (active).

For `NC1CCN(O)C1=O` (stereo unspecified), the inhibition was 30% (active).

On to `Oc1cc2c(c(Cl)c1O)CCNCC2c1ccccc1` (stereo unspecified), for which the inhibition was 93.6% (active).

Take `CC(C)COC(=O)OCN1C(=O)CN(CCN2CC(=O)N(COC(=O)OCC(C)C)C(=O)C2)CC1=O`: the inhibition was 12.5% (active).
